Measured values taken from PubChem BioAssay (NCATS).
Results filed as inconclusive are left out. Active and inactive are the calls of the source. The call rests on the fitted dose curve; in most records, active means well fitted curve in the direction sought with a large enough effect; inconclusive means small, poorly fitted or top-dose-only effect, or another doubt; inactive means no such curve, though single readings can be large; an effect the other way counts as inactive or inconclusive.

Tests used:
[1] = qHTS assay for measurement of the activity of small molecule inhibitors on Zika virus induced Caspase-3 activity in human iPSC derived neural progenitor cells (hNPCs) (AID 1224857); conditions: hNPCs ZIKV-induced caspase-3/7, Caspase-Glo luminescence, 6 h; series mostly up to 45.7 µM; further: nearly all actives have a fitted effect of over 65% in size
Summary of the method: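 Quantitative HTS format: human iPSC neural progenitors, 1 h compound pretreatment, ZIKV 2 FFU/cell for 6 h at 37 C. Percent inhibition derived from luminescent caspase-3/7 signal between uninfected and infected controls.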

[2] = qHTS assay for measurement of the activity of small molecule inhibitors on Zika virus induced Caspase-3 activity in human astrocytoma cells (AID 1224859); conditions: SNB-19 ZIKV-induced caspase-3/7, luminescence, 6 h; series mostly up to 45.7 µM
Summary of the method: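 Readout is luminescence from Caspase-Glo 3/7 added after a 6 h ZIKV infection (2 FFU/cell) of compound-pretreated (1 h) SNB-19 cells; data expressed as % inhibition versus uninfected and infected wells.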

[3] = qHTS assay to identify small molecule inhibitors of chordoma cells - UCH-1 (AID 1259355); conditions: UCH-1 chordoma viability, CellTiter-Glo, 48 h, combination; series mostly up to 46.1 µM; further: nearly all actives have a fitted effect of over 55% in size
Summary of the method: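 Luminescent ATP read-out (CellTiter-Glo, 30min at room temperature) measured viability of UCH-1 cells exposed for 48hr to test drugs at 15 concentrations, co-dosed with a five-agent combination of auranofin, camptothecin, doxorubicin, rubitecan and topotecan.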

[4] = qHTS assay to identify small molecule inhibitors of chordoma cells - UCH-2 (AID 1259356); conditions: UCH-2 chordoma viability, CellTiter-Glo ATP luminescence, 48 h; series mostly up to 46.1 µM
[5] = P-glycoprotein substrates identified in KB-8-5-11 adenocarcinoma cell line, qHTS therapeutic library screen (AID 1346987); conditions: KB-8-5-11 (P-gp overexpressing) viability, CellTiter-Glo, 72 h; series mostly up to 44.5 µM; further: nearly all actives have a fitted effect of over 65% in size; further: potency means the concentration at half of the fitted maximal effect
Summary of the method: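 Steps: plate 500 KB-8-5-11 cells/well in DMEM + 10% FCS (colchicine removed); pin compounds in dose-response; incubate 72 h, 37 degree C, 5% CO2; add CellTiter-Glo, 5 min; read luminescence.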

[6] = NS1 protein of Zika virus - qHTS assay to identify small molecule inhibitors in human HEK 293 cells (AID 1347053); conditions: HEK293 ZIKV MR766 infection, NS1 TR-FRET, 24 h; series mostly up to 46.1 µM; further: nearly all actives have a fitted effect of over 55% in size
Summary of the method: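 HEK 293 cells, seeded 20 h at 37 C, were pretreated with compound 1 h, then infected with ZIKV MR766 (MOI = 0.5) for 24 h. NS1 was read by TR-FRET with two anti-NS1 antibodies, normalized to uninfected and infected wells.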

Measured: Potency

Nc1nc(N)nc(NC2CC2)n1
inactive: [1] | [2] | [3] | [4] | [5] | [6]

NC(=O)c1cc([N+](=O)[O-])cc([N+](=O)[O-])c1
inactive: [1] | [2] | [3] | [4] | [5] | [6]

O=C(N/N=C/c1ccc([N+](=O)[O-])o1)c1cc([N+](=O)[O-])cc([N+](=O)[O-])c1O
inactive: [1] | [2] | [3] | [4] | [5] | [6]

COP(=S)(OC)Oc1ccc(SC)c(C)c1
inactive: [1] | [2] | [3] | [4] | [5] | [6]

Clc1ccc(C(c2ccc(Cl)cc2)C(Cl)(Cl)Cl)cc1
inactive: [1] | [2] | [3] | [4] | [5] | [6]

NNc1ccccc1
inactive: [1] | [2] | [3] | [4] | [5] | [6]

O=C1c2ccccc2C(=O)c2ccccc21
inactive: [1] | [2] | [3] | [4] | [5] | [6]

NC1=NC(=O)C(c2ccccc2)O1 (stereo not drawn)
inactive: [1] | [2] | [3] | [4] | [5] | [6]

CNC(C)(C)Cc1ccccc1
inactive: [1] | [2] | [3] | [4] | [5] | [6]

Clc1cccc(SC2CCNCC2)n1
inactive: [1] | [2] | [3] | [4] | [6]

CC(=O)NC1CCSC1=O (stereo not drawn)
inactive: [1] | [2] | [3] | [4] | [5] | [6]

CCCCCCC(=O)CCCCCC/C=C/C[C@@H](O)[C@H](O)[C@@](N)(CO)C(=O)O
inactive: [1] | [2] | [3] | [4] | [5] | [6]

CCCCCCCCCC(=O)O[C@H]1CC[C@H]2[C@@H]3CCC4=CC(=O)CC[C@@H]4[C@H]3CC[C@]12C
active: [5] 6.51 µM
inactive: [1] | [2] | [4] | [6]

CCC(C)(C)c1ccc(O)cc1
inactive: [1] | [2] | [3] | [4] | [5] | [6]

CC(C)NC(C)C
inactive: [1] | [2] | [3] | [4] | [5] | [6]

O=C1OC(c2ccc(O)c(S(=O)(=O)O)c2)(c2ccc(O)c(S(=O)(=O)O)c2)c2c(Br)c(Br)c(Br)c(Br)c21
inactive: [1] | [2] | [3] | [4] | [5] | [6]

Nc1ccc([As](=O)(O)O)cc1
inactive: [1] | [2] | [3] | [4] | [5] | [6]

Oc1ccc(Cl)cc1
inactive: [1] | [2] | [3] | [4] | [5] | [6]

CC(C)(C)NCC(O)c1cc(Cl)c(N)c(C(F)(F)F)c1 (stereo not drawn)
inactive: [1] | [2] | [3] | [4] | [5] | [6]

CN1CCC(O)(c2ccc(F)cc2)C(C(=O)c2ccc(F)cc2)C1 (stereo not drawn)
inactive: [1] | [2] | [3] | [4] | [5] | [6]

O=c1oc2ccccc2c(O)c1Cc1c(O)c2ccccc2oc1=O
inactive: [1] | [2] | [3] | [4] | [6]

COc1c2c(cc3c1OCO3)CCN(C)C2
inactive: [1] | [2] | [4] | [5] | [6]

CCC1(c2ccccc2)C(=O)N(COC)C(=O)N(COC)C1=O
inactive: [1] | [2] | [3] | [4] | [5] | [6]

CN1CC[C@]23c4c5ccc(O)c4O[C@H]2[C@@H](O)CC[C@H]3[C@H]1C5
inactive: [1] | [2] | [5] | [6]
